In the library only some 3.8% were active in any assay of this set; here they are far more common.
Nrf2 block: Nrf2 qHTS screen for inhibitors. A549 ARE-Fluc reporter, luciferase luminescence, 18-24 h. Potency, µM (top dose mostly 46 µM), for the others: top-dose activity change, negative = inhibition, hits mostly inhibitors. 2.1% of 360,000 active. AID 504444, 2011; note: % is set by controls: 0 for no effect and ±100 for the full control effect; nearly all actives have a fitted effect of over 60% in size
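Reporter: ARE-Fluc in A549. Exposure: 18-24 h, 37 °C, 5% CO2, 5% FBS OPTI-MEM. Readouts: fluorescent cytotoxicity (CellTiter-Fluor), then luminescent Nrf2 signal after BugLite.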
mIDH1 inhibitor: qHTS for Inhibitors of mutant isocitrate dehydrogenase 1 (IDH1): qHTS. IDH1-R132H enzyme, NADPH consumption, diaphorase/resazurin fluorescence. Potency, µM (top dose mostly 76.6 µM), inactives show at the top dose activity change, negative = inhibition, most hits filed as inhibitors. AID 602179, 2012. 0.093% of 390,000 active; note: % is set by controls: 0 for no effect and ±100 for the full control effect; nearly all actives have a fitted effect of over 65% in size
Target sequence (O75874 whole entry R132H, stated change not applied): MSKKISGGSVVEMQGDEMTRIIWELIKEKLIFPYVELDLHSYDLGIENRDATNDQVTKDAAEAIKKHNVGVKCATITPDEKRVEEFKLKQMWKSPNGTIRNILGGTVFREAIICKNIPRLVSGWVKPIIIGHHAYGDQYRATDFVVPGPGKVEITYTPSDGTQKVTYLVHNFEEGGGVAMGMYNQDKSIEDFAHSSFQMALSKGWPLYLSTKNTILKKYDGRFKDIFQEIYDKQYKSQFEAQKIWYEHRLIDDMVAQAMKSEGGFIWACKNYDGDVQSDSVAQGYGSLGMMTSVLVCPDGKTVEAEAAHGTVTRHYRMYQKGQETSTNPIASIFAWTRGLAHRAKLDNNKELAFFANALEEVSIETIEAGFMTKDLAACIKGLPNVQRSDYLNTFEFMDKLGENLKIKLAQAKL
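IDH1-R132H (0.5 ug/mL) preincubated 30 min with compound, then NADPH (0.016 mM) and alpha-KG (2 mM) added; 80 min at RT, pH 7.5. Remaining NADPH coupled via diaphorase/resazurin to fluorescence (540/590 nm); concentration-response curves normalized to no-enzyme control.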
ELG1 repair inh: qHTS screen for small molecules that inhibit ELG1-dependent DNA repair in human embryonic kidney (HEK293T) cells expressing luciferase-tagged ELG1. HEK293T ELG1-luciferase reporter, luminescence, 16 h; DNA damage induced by 5-fluorouridine. Potency, µM (doses to about 46.1 µM), for the others: top-dose activity change, negative = inhibition, usual class: inhibitors. 2.3% of 330,000 active. AID 504467, 2011; note: % is set by controls: 0 for no effect and ±100 for the full control effect; nearly all actives have a fitted effect of over 55% in size
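In this reporter screen, reduction of luminescence relative to DMSO vehicle indicated activity. Compounds and 5-fluorouridine were added together to 2,000 cells per well, incubated for 16 hr at 37 °C, then developed with ONE-Glo.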
A549 tox: Nrf2 qHTS screen for inhibitors: counterscreen for cytotoxicity. 0.16% of 390,000 active. A549 ARE-Fluc cells, CellTiter-Fluor viability, 18-24 h. Potency, µM (doses to about 46 µM), without a hit: at the top dose activity change, negative = cytotoxicity, most hits filed as inhibitors; note: % is set by controls: 0 for no effect and ±100 for the full control effect
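Cytotoxicity counterscreen: CellTiter-Fluor fluorescence was measured in A549 ARE_Fluc cells after 18-24 h of compound exposure in a concentration series. The subsequent BugLite luminescent read reports ARE-luciferase activity.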
Nrf2 activator: qHTS of Nrf2 Activators; AREc32 ARE-luciferase reporter (MCF7-derived line), luminescence, 24 h; Potency, µM (top dose mostly 46.1 µM), for the others: at the top dose activation, hits mostly activators; 0.31% of 410,000 active; AID 624171, 2012; note: % of control where 0% means no effect; nearly all actives have a fitted effect of over 65% in size
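Steps: seed AREc32_Fluc cells (1000/well, 5% FBS OPTI-MEM); incubate overnight at 37 deg C; add 23 nL compound; incubate 24 hr; add Steady-Glo; hold 30 min RT; read luminescence.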
* hit, by the source's call; ? = inconclusive; · = no result given. Calls come from the whole dose curve; as a rule, active = well fitted curve in the direction sought with a large enough effect; inconclusive = small, poorly fitted or top-dose-only effect, or another doubt; inactive = no such curve, though single readings can be large; an effect the other way counts as inactive or inconclusive. Potency is the fitted concentration of half-maximal effect.

SMILES	Nrf2 block	mIDH1 inhibitor	ELG1 repair inh	A549 tox	Nrf2 activator
Cc1ccc(S(=O)(=O)N2CCN(CC(=O)Nc3ccccc3C(=O)NC3CC3)CC2)cc1	?	6%	-13%	2%	0%
CCCCn1cc(S(=O)(=O)c2ccc(C)c(C)c2)c(=O)c2cc(F)c(N(CC)CC)cc21	26µM*	-4%	·	-26%	-1%
COc1cccc(C(=O)CSc2nnc(-c3cc(OC)c(OC)c(OC)c3)o2)c1	-1%	6%	21µM*	-2%	-1%
Cc1ccc(OCC(=O)Nc2ccc3nc(SCC(=O)Nc4ccc(C)cc4C)sc3c2)cc1	?	-6%	·	-27%	0%
Cc1nnsc1C(=O)Nc1ccc(S(=O)(=O)N2CCCC(C)C2)cc1 (stereo not drawn)	-3%	5%	-17%	1%	1%
COc1ccc(S(=O)(=O)N2CCOC2CNC(=O)C(=O)NCCc2c[nH]c3ccccc23)cc1C (stereo not drawn)	?	17%	26µM*	4%	-1%
FC(F)(F)c1cccc(N2CCN(C(=S)NCC3CCCO3)CC2)c1 (stereo not drawn)	13µM*	4%	21µM*	?	3%
Cc1ccc(F)cc1NC(=O)COC(=O)c1ccc(S(C)(=O)=O)c([N+](=O)[O-])c1	13%	·	·	-3%	·
CCN(CC(=O)NCc1cccs1)C(=O)c1ccc(-c2ccccc2F)o1	6%	2%	7%	1%	3%
CCC(=O)NC(c1cccs1)c1ccc2cccnc2c1O (stereo not drawn)	?	-25%	3.7µM*	-8%	-1%
O=C1CCCc2cc3c(cc21)CC1(C3)Cc2cc3c(cc2C1)C(=O)CCC3	?	-1%	13µM*	-15%	-1%
CCN(CC)S(=O)(=O)N1CCC(C(=O)NC2CCCc3ccccc32)CC1 (stereo not drawn)	4%	7%	16µM*	10%	0%
O=[S+]([O-])([O-])c1ccc2c(c1)cc([S+](=O)([O-])[O-])c1nn(-c3ccc(/C=C/c4ccc(-n5nc6c([S+](=O)([O-])[O-])cc7cc([S+](=O)([O-])[O-])ccc7c6n5)cc4[S+](=O)([O-])[O-])c([S+](=O)([O-])[O-])c3)nc12	0%	·	·	8%	·
O=C1/C(=C/c2ccccc2Cl)SC(=S)N1CCCC(=O)N(CCO)c1ccccc1	16µM*	-20%	-4%	-12%	4%
O=C(NCc1ccc(F)cc1)C1CCN(S(=O)(=O)c2ccc(Br)s2)CC1	?	-2%	-6%	-11%	3%
O=C(CSc1ccc(Cl)cc1)Nc1ccccc1N1CCN(C(=O)c2ccc(Cl)cc2)CC1	?	-7%	23µM*	-4%	-1%
CCc1cc2c(NCC3CCCO3)ncnc2s1 (stereo not drawn)	?	5%	?	-8%	-1%
COc1cc(C(=O)O/N=C2\C=CC(=O)C=C2C)cc(OC)c1OC	-11%	5%	2%	0%	0%
CSc1ccc(CCNC(=O)C2CCCN(c3ncnc4c3nc3n4CCCCC3)C2)cc1 (stereo not drawn)	-29%	-11%	8.2µM*	-15%	0%
NCCCN(Cc1ccccc1)c1ccc(Br)cn1	?	·	·	10%	·
CCOC(=O)c1c(S(=O)(=O)NCC(=O)N(C)Cc2ccccc2)c(C)n(C)c1C	·	-6%	·	1%	0%
O=C(NCc1ccccc1)Nc1ncnc2c1C(c1ccccc1)c1c(ccc3ccccc13)O2 (stereo not drawn)	6%	·	·	1%	·
COc1ccc(-c2onc(C)c2-c2cscn2)c(O)c1	?	5%	-17%	3%	1%
O=C(CCl)N1c2ccccc2SCC1c1ccccc1 (stereo not drawn)	26µM*	0%	?	?	-1%
C=CCN1C(=O)CSc2ccc(C(=O)NCc3ccco3)cc21	16%	1%	-6%	7%	6%
CCOc1cc(N2CCOCC2)c(OCC)cc1NC(=O)COC(=O)c1c(C)noc1C	·	8%	·	·	-1%
Cc1ccc(Cn2nnnc2CN2CCC(NC(=O)c3ccc(Br)cc3)CC2)cc1	·	6%	21µM*	-17%	1%
CC(C)[n+]1ccn(C2=C([O-])c3ccccc3C(=O)/C2=N\S(=O)(=O)c2ccccc2)c1	23µM*	20%	23µM*	-8%	-2%

Screens (PubChem BioAssay)
